Laboratory results reported in the supplement of paper PMC11417369.
± gives the standard deviation of the averaged measurements. In all, about 25,000 sequences were measured (“ln(normalized median fluorescence intensity)”: median about 10, highest 2% from about 12 on). The list comes from a sample in which the highest values are over-represented; it also holds similar and randomly drawn sequences.

The sequences below were run on PfAP2-G AP2 domain (GST-tagged) (assay: gcPBM binding intensity (ln(normalized median fluorescence intensity)); higher = stronger DNA binding).
Method in brief: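 DNA-binding domains from P. falciparum, fused to GST and produced in E. coli, were put on an Agilent 4 × 180k double-stranded probe array for 1 h in 1× PBS holding 1% milk, 0.2 mg/ml BSA, 0.5% salmon testes DNA and 0.03% Triton X-100. Probes were primer-extended, 36 bp long and drawn from intergenic genomic regions, with negative controls included. After Alexa488 anti-GST antibody detection and a 488 nm scan, binding intensity was set as the highest Masliner-normalised natural-log median intensity across replicate spots of either probe orientation.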

Row | Sequence | gcPBM binding intensity (ln)
1 | TATTTTTTTTTTATATGTACATAATTTCAAATAAAT [XGTACX_site7747] | 11.4 ± 0.83
2 | TGTACAACAATTTTTGCACACACCAAAACATAAAAT [CACACA_site1598] | 11.1 ± 0.2
3 | TATATATAAAGGTGTACACATATATATATATCTGTA [CACACA_site5311] | 11.7 ± 0.98
4 | ATTTGCTTTTATTTTACACACTTGCTCCTGTTGTAC [CACACA_site1088] | 10.9 ± 0.42
5 | ATATATATTAACAATACACACGTGTATACCTTATTG [CACACA_site5258] | 10.5 ± 0.22
6 | TATATATTATTTAAAACACACAAAAAAAAAAATTAT [CACACA_site89] | 9.895 ± 0.021
7 | GTTAAGAATATATAATGTACTTATTTTAATATAGTA [XGTACX_site6088] | 11.1 ± 0.84
8 | TCATATATATATATATGTACATATTTATGTATGTAT [XGTACX_site6291] | 11.1 ± 0.66
9 | TTATGATATATTTGTTGTACGCTTTTTTTATGAACT [XGTACX_site573] | 11.8 ± 1.1
10 | TATACAATATTTATAACACACATATTTATATAAACT [CACACA_site6932] | 9.885 ± 0.078
11 | TAATTCTTTATTTTTCGTACGTAAAACAAAAAATAT [XGTACX_site862] | 11.1 ± 0.79
12 | TTATTTTATAATAAAAGTACACAAAAAAAAAAAAAA [XGTACX_site7668] | 11.4 ± 1.1
13 | CATATAATAAATAATACACACATATTGGAAATATAT [CACACA_site3212] | 9.98 ± 0.057
14 | TATCCTAACTTTAGATGTACACAAATAAAAAAAAAA [XGTACX_site4491] | 11.7 ± 0.91
15 | GGTCTTATTTTTAGTAGTACAAATATAATATACATA [XGTACX_site6483] | 11.4 ± 0.83
16 | AAAAAAAAAAAAATGTAATTTTTTAATTATTTATAT [GTGCAC_negctrl_site436] | 9.47 ± 0.11
17 | AAGGCATACAATACCTGTACGCAACCTTAAAAAGAA [XGTACX_site6070] | 11.5 ± 0.91
18 | AATAATTAAATATATTTATAACAGGAAAATATTTAT [XGTACX_negctrl_site175] | 10.2 ± 0.16
19 | TAATTTATAAATAATTGTACATAGTTTATTTAGATT [XGTACX_site4599] | 10.9 ± 0.43

Row | Sequence | gcPBM binding intensity (ln)
20 | TATATTTGTGCGTGTACACATTTGAAAAAATATATA [CACACA_site5079] | 11.6 ± 0.88
21 | ACAAAAATGAGATGGTGTACGCACAAATAAATAATA [XGTACX_site5221] | 11.7 ± 0.79
22 | CATATATACGCATACACACACACACCCACACCCACA [CACACA_site1725] | 10.6 ± 0.52
23 | CAAAGGAAATGGTGTACACAATTTTTCCTTTTTCGT [CACACA_site4800] | 11.8 ± 1.2
24 | TAATAAAAAATATATACACACAAATAAATAAATAAA [CACACA_site4037] | 9.77 ± 0.071
25 | TAAAAGGATGCATATACACACATATAGATTTATATA [CACACA_site7336] | 9.915 ± 0.035
26 | ATACATATATAATTATGTACGTATATTTTATATAAC [XGTACX_site4292] | 11.6 ± 0.91
27 | CGAAACCATATGTACACACACATATATAAATATGTA [CACACA_site7082] | 11.3 ± 0.88
28 | TAAGAAATAAATAGTACACACATAGACACCCACCGA [CACACA_site1516] | 11.5 ± 0.93
29 | TATTAAGTATTTTACGTACACACTTATAAATGTACA [CACACA_site3885] | 11.7 ± 0.82
30 | TATGATTCATAATAGTGTACGTAAAAATTGACTAGA [XGTACX_site5376] | 11.7 ± 1
31 | ATGTCTATATATTAAGGTACACATATATGCTATTCA [XGTACX_site6008] | 11.1 ± 0.57
32 | AAAATTTAAATAGGAAGTACGTTCACTAAGAAAATA [XGTACX_site6546] | 11 ± 0.57
33 | ATACGAAGTACGTACACACACTTATATGTTACTAAA [CACACA_site7812] | 11.7 ± 1
34 | TACAAATTTATATAAAGTACAAAAAATAATAAAAAT [XGTACX_site7355] | 11.1 ± 0.57
35 | TTTATTTATTTTTGTTGTACACTTGTATATATTATT [XGTACX_site6486] | 11.4 ± 0.8
36 | TATGTTTTTGAATGAGTGCATTAAAATAAAACATTT | 10.2 ± 0.27
37 | TAATAAAACATATATACACACATTAGATATACATAT [CACACA_site6897] | 9.92 ± 0.057
38 | AATGTGCACACGCGTACACACAAAAAAAGAAAAAAA [CACACA_site7031] | 11.7 ± 1.1

Row | Sequence | gcPBM binding intensity (ln)
39 | GAAAAAAGAAAAAAAAGTACATATATTTAATAAGAC [XGTACX_site6912] | 11.4 ± 0.86
40 | TATATTATATTTTTATGTACTTATTTATTTTGTTTC [XGTACX_site6145] | 11.3 ± 0.67
41 | ACTTTGCGTTAAAAGAGTACATAATATTTTTTTTTT [XGTACX_site7533] | 11.2 ± 0.73
42 | TGTACAAATATGTACACACACACATATTTATTTATA [CACACA_site6419] | 11.5 ± 0.95
43 | TTATATTTATATATTTGTACGTATGTATATAATTCA [XGTACX_site2993] | 11.4 ± 0.97
44 | ATTCATAAAAAGAGGTGTACATTAATATAATATATA [XGTACX_site8283] | 11.5 ± 0.95
45 | TAAAATTTAAAAAGGTGTACACTATAAATTAAAATA [XGTACX_site2081] | 11.7 ± 0.95
46 | TCATATAAATACACGTGTACATATATATATTACAGT [XGTACX_site1954] | 11.5 ± 0.81
47 | AATTATTAAATATGTACACACGTACATTTTATAAAT [CACACA_site5341] | 11.6 ± 1
48 | TTTTCAAAATGTTGTACACACAAAAAAAAAAAAAAA [CACACA_site1550] | 11.5 ± 1
49 | TCAAAAATAAAGATCACACATATATATATATATATA [CACACA_site4381] | 10.3 ± 0.99
50 | GCATGGAACCATATATGTACATATATAAATAAATAA [XGTACX_site4996] | 11.2 ± 0.63
51 | TCATTTATTTTTCTTTGTACACAAAAGTTTTTATGT [XGTACX_site690] | 11.4 ± 0.9
52 | CCTTTCTATTGAAAATGTACATATATATTATTATAT [XGTACX_site5527] | 11.1 ± 0.71
53 | TTTTTTTTAAAACTATGTACGTAAAAATTGTAGTTT [XGTACX_site2302] | 11.7 ± 0.91
54 | TTTTTTTTTTTCTTTTGTACGTATAAAATTATATAA [XGTACX_site2453] | 11.5 ± 0.66
55 | CATCTTATATAATCATGTACATATAGAGACTTCTTT [XGTACX_site7685] | 11.1 ± 0.63
56 | ATAAATAAATTTATACGTACACATAATATATATATA [XGTACX_site4634] | 11.6 ± 0.89
57 | AATATATATTTGTGTACACATTATATATATATATAT [CACACA_site6103] | 11.9 ± 1.1
